From PubChem BioAssay
KB-V1 MDR tox: qHTS assay for MDR1-selective chemotherapeutics: Primary screen using the drug-selected MDR subline cells KB-V1. KB-V1 MDR cells viability, CellTiter-Glo, 72 h. AID 1347076, 2019. Potency, µM (titrated, usually from 46.1 µM), most hits filed as cytotoxic. 400,000 compounds, 3.4% hits; further: nearly all actives have a fitted effect of over 60% in size
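Readout: CellTiter-Glo luminescence, 10 min after addition. Cells: KB-V1 MDR subline, 72 h at 37 degrees C with compound. Analysis: corrected, normalized data fitted to concentration-effect curves.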
SW480 rerep: A quantitative high throughput screen for small molecules that induce DNA re-replication in SW480 colon adenocarcinoma cells; SW480 DNA re-replication, Hoechst DNA content imaging, 48 h; Potency, µM (highest dose often 46.1 µM), actives largely listed as activators; 340,000 compounds, 1.8% hits; AID 624297, 2012; further: nearly all actives have a fitted effect of over 55% in size
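Readout is total intensity of Hoechst-stained nuclei, excited at 405 nm and collected at 500-530 nm. Compound treatment lasted 48 hr at 37 C in 5% CO2 before staining.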
MCF10A rereplic: A quantitative high throughput screen for small molecules that induce DNA re-replication in MCF 10a normal breast cells. MCF 10A DNA re-replication, Hoechst nuclear intensity, 48 h. Potency, µM (titrated, usually from 46.1 µM), hits mostly activators. 350,000 compounds, 2.9% hits; further: nearly all actives have a fitted effect of over 50% in size
D3 antag: qHTS of D3 Dopamine Receptor Antagonist: qHTS | max response, negative = inhibition, % | AID 652054, 2013 | 360,000 compounds, 2.5% hits | D3R cells, DiscoveRx beta-arrestin luminescence, antagonist mode; stronger effect = lower value; in the data active means max response below about -50%; inconclusive means no clear call, values can overlap the other calls
Target sequence (P35462 whole entry, looked up): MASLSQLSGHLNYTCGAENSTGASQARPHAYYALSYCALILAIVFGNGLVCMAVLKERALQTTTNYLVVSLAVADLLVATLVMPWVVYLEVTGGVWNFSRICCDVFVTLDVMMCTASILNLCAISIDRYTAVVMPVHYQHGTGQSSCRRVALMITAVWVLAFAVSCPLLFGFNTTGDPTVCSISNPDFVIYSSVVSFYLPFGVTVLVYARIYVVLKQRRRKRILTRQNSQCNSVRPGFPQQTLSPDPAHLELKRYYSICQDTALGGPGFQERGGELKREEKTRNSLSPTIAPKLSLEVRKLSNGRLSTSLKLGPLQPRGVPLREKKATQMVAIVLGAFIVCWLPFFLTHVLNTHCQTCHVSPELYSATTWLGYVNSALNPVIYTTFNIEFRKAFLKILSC
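Cells plated overnight at 1500 cells/well, then exposed to library compounds with dopamine controls for 90 minutes at 37 degrees C. DiscoveRx reagent added for 30–60 minutes at room temperature; luminescence read, quantitative HTS format.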
DRD3 agonist: qHTS of D3 Dopamine Receptor Agonist: qHTS; D(3) dopamine receptor (Homo sapiens), P35462; D3R DiscoveRx beta-arrestin cells, luminescence, 90 min; max activation, %; 410,000 compounds, 0.58% hits; in the data active means max activation above about 30%
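Agonist mode: compounds and dopamine controls were applied to plated cells for 90 min at 37 degrees C after an overnight attachment at 1500 cells/well. Luminescent read-out followed 30 - 60 minutes at room temperature with DiscoveRx detection reagent.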
KB-3-1 tox: qHTS assay for MDR1-selective chemotherapeutics: Primary screen using the parental adenocarcinoma cell KB-3-1; KB-3-1 viability, CellTiter-Glo ATP luminescence, 72 h; Potency, µM (titrated, usually from 46.1 µM), hits mostly cytotoxic; 400,000 compounds, 1.4% hits; AID 1347075, 2019; further: nearly all actives have a fitted effect of over 60% in size
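Screening of KB-3-1 cells (DMEM, 10% FBS, phenol-red free) ran from lowest to highest compound concentration; after 72 h at 37 °C viability was read luminescently and curves fitted.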
A number is an active result. This is a sample that favours compounds with a hit; in the whole collection about 8.9% have one here. Unless noted, the call rests on the fitted dose curve; in most records, active means well fitted curve in the direction sought with a large enough effect; inconclusive means small, poorly fitted or top-dose-only effect, or another doubt; inactive means no such curve, though single readings can be large; an effect the other way counts as inactive or inconclusive.

For O=C(NC1=NCCS1)c1ccc(Cl)c(S(=O)(=O)N2CCc3ccccc32)c1 the results were KB-V1 MDR tox 13µM, SW480 rerep inactive, MCF10A rereplic inconclusive, D3 antag inactive, DRD3 agonist inactive and KB-3-1 tox inconclusive.
Screening CC(=O)[C@@]1(O)CC[C@H]2[C@@H]3C=C(Cl)C4=CC(=O)[C@@H]5C[C@@H]5[C@]4(C)[C@H]3CC[C@@]21C returned DRD3 agonist inactive.
For COc1ccc(C(=O)/C=C/c2ccc(OC)c(Cn3nnc4ccccc43)c2)cc1 the results were KB-V1 MDR tox inconclusive, MCF10A rereplic 16µM, D3 antag inactive, DRD3 agonist inactive and KB-3-1 tox inactive.
CCCCNC(=O)c1onc(CSc2ccncc2)c1C(=O)NCCCC was read as KB-V1 MDR tox inactive, SW480 rerep inactive, MCF10A rereplic inactive, D3 antag inactive, DRD3 agonist 59 and KB-3-1 tox inactive.
For CC(=O)c1sc(NC(=O)CCS(=O)(=O)c2ccc(F)cc2)nc1C the results were KB-V1 MDR tox inactive, D3 antag inactive, DRD3 agonist inactive and KB-3-1 tox inactive.
For CCCCCCC(=O)O[C@H]1CC[C@H]2[C@@H]3CCc4cc(O)ccc4[C@H]3CC[C@]12C the results were DRD3 agonist inactive.
CC(C)OP(=O)(c1ccc(N(C)C)cc1)C(O)c1ccccc1F (centres undefined) was read as KB-V1 MDR tox inconclusive, SW480 rerep inactive, MCF10A rereplic inactive, D3 antag inactive, DRD3 agonist inactive and KB-3-1 tox inactive.
Oc1ccc(Nc2nc(NCC3CCCO3)c3ccccc3n2)cc1 (centres undefined) was read as KB-V1 MDR tox inactive, SW480 rerep inactive, MCF10A rereplic inconclusive, D3 antag inactive, DRD3 agonist inactive and KB-3-1 tox inactive.
COc1cccc(Cn2c(NCc3ccco3)nc3c2c(=O)n(C)c(=O)n3C)c1 was read as KB-V1 MDR tox inconclusive, SW480 rerep inactive, MCF10A rereplic inactive, D3 antag inactive, DRD3 agonist inactive and KB-3-1 tox inconclusive.
Screening COc1ccc(C(=O)N2CCN(Cc3ccccc3)CC2)cc1[N+](=O)[O-] returned KB-V1 MDR tox inactive, SW480 rerep inactive, MCF10A rereplic inactive, D3 antag inactive, DRD3 agonist inactive and KB-3-1 tox inactive.
For CCOC(=O)N1CCC(NCCNC(=O)c2ccc(F)c(F)c2)CC1 the results were KB-V1 MDR tox inactive, SW480 rerep inactive, MCF10A rereplic inactive, D3 antag -99, DRD3 agonist inactive and KB-3-1 tox inactive.
For O=S(=O)(Nc1cccc2ncccc12)c1cccs1 the results were KB-V1 MDR tox inconclusive, SW480 rerep 6.5µM, MCF10A rereplic 16µM, D3 antag -69, DRD3 agonist inactive and KB-3-1 tox inconclusive.
`Cc1cccc(-c2nc3c4ccccc4nc(N4CCN(c5ccccc5F)CC4)n3n2)c1` gave DRD3 agonist inactive.
Screening Cc1cc(C(=O)CN2C(=O)C(=O)N(Cc3ccccc3)C2=O)c(C)n1CC1COc2ccccc2O1 (centres undefined) returned KB-V1 MDR tox inactive, SW480 rerep inactive, MCF10A rereplic 4.61µM, D3 antag inactive, DRD3 agonist inactive and KB-3-1 tox inactive.
For CCOC(=O)c1oc2ccc(S(=O)(=O)n3nc(-c4cc(OC)cc(OC)c4)cc3N)cc2c1C the results were KB-V1 MDR tox inactive, DRD3 agonist inactive and KB-3-1 tox inactive.
Screening CCn1cc2nc(SCC(=O)Nc3ccc(OC)c(OC)c3)n(Cc3ccc(OC)cc3)c(=O)c2n1 returned KB-V1 MDR tox inactive, SW480 rerep inactive, MCF10A rereplic inactive, D3 antag inactive, DRD3 agonist inactive and KB-3-1 tox inactive.
For Cc1nn(CCC(=O)Nc2ccccc2Br)c(=O)c2nn(-c3ccccc3)c(C)c12 the results were DRD3 agonist inactive.
CCCCN(C)CCCNC(=O)Cn1ncc2c3ccccc3n(Cc3cc(C)ccc3C)c2c1=O was read as DRD3 agonist inactive.
`COc1ccc([C@H]2CC(=O)C=C(c3c(OC)cccc3OC)C2)cc1` gave KB-V1 MDR tox inconclusive, SW480 rerep 18µM, MCF10A rereplic 1.2µM, D3 antag inactive, DRD3 agonist inactive and KB-3-1 tox inconclusive.
Screening COC(=O)[C@]1(C)N[C@H](CN(C)C(=O)c2ccccc2)[C@@H]2C(=O)N(C)C(=O)[C@@H]21 returned KB-V1 MDR tox inconclusive, SW480 rerep inactive, MCF10A rereplic inactive, D3 antag inactive, DRD3 agonist inactive and KB-3-1 tox inactive.
Screening CC(C)(C)NC(=O)C(c1ccco1)N(C(=O)Cn1nnc(-c2ccc(F)cc2)n1)c1ccccc1 (centres undefined) returned KB-V1 MDR tox 3.7µM, SW480 rerep inactive, MCF10A rereplic inactive, D3 antag inactive, DRD3 agonist inactive and KB-3-1 tox inconclusive.
`COc1cc(SC)ccc1C(=O)Nc1ccc(C)cc1C` gave KB-V1 MDR tox 9.2µM, SW480 rerep inactive, MCF10A rereplic inconclusive, D3 antag inactive, DRD3 agonist inactive and KB-3-1 tox inactive.
For CCOC(=O)c1c(NC(=O)c2ccc(S(=O)(=O)N(CC(C)C)CC(C)C)cc2)sc2c1CCN(C(=O)OCC)C2 the results were KB-V1 MDR tox inactive, DRD3 agonist inactive and KB-3-1 tox inactive.
Screening O=C(OC(C(=O)N1CCOCC1)c1ccccc1)c1c2c(nc3ccccc13)CCCC2 (centres undefined) returned KB-V1 MDR tox inactive and KB-3-1 tox inactive.
For Cc1ccc(-c2nnc(-c3ccc4ccccc4c3)o2)cc1 the results were KB-V1 MDR tox inactive, SW480 rerep inconclusive, MCF10A rereplic 6.51µM, D3 antag inactive, DRD3 agonist inactive and KB-3-1 tox inconclusive.
Cc1c(CN2CCN(c3cccc(C(F)(F)F)c3)CC2)c(=O)n(-c2ccccc2)n1C was read as KB-V1 MDR tox inactive, SW480 rerep inactive, MCF10A rereplic inactive, D3 antag -76, DRD3 agonist inactive and KB-3-1 tox inactive.
For COc1ccc(-c2nc(C)c(CCNS(=O)(=O)c3ccc(F)cc3)s2)cc1OC the results were KB-V1 MDR tox 9.2µM, DRD3 agonist inactive and KB-3-1 tox inconclusive.
`CCN(CC)S(=O)(=O)c1ccc(OC)c(NC(=S)Nc2ccc(C)c(C)c2)c1` gave KB-V1 MDR tox 18µM, SW480 rerep inconclusive, MCF10A rereplic inconclusive, D3 antag inactive, DRD3 agonist inactive and KB-3-1 tox inactive.
Screening COc1cc2[nH]c(=S)n(NC(=O)c3ccccc3)c(=O)c2cc1OC returned KB-V1 MDR tox inactive, SW480 rerep inactive, MCF10A rereplic inactive, D3 antag -61, DRD3 agonist inactive and KB-3-1 tox inactive.
